Reference: the supplement of paper PMC4466140

B1: unnamed (peptide)
chain: RFKRHRLEFPFNESE

Biological target: ScBbc1
Assay: SPOT peptide array binding signal intensity (averaged, normalized) (arbitrary units (background-subtracted, floor 0; scale differs between SH3 domains)); higher = stronger binding of the SH3 domain to the peptide
How it was run: (§1)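 Cellulose membranes carried synthetic 15-mer peptides with cysteines swapped for serines. These were incubated overnight at 4°C with 10 μg/ml of GST-fused SH3 domains from four yeast species in TBS-based blocking buffer. Binding signal, detected with anti-GST antibody and quantified in Genespotter, is the normalized, background-subtracted spot intensity averaged over replicates, in arbitrary units specific to each domain.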

Row | Binder | SPOT peptide array binding signal intensity
1 | B1 | 11.5

Biological target: ScBem1-D1
Assay: as above
How it was run: as §1

Row | Binder | SPOT peptide array binding signal intensity
2 | B1 | 52

Biological target: ScBzz1-D1
Assay: as above
How it was run: as §1

Row | Binder | SPOT peptide array binding signal intensity
3 | B1 | 12

Biological target: ScBzz1-D2
Assay: as above
How it was run: as §1

Row | Binder | SPOT peptide array binding signal intensity
4 | B1 | 1

Biological target: ScCyk3
Assay: as above
How it was run: as §1

Row | Binder | SPOT peptide array binding signal intensity
5 | B1 | 112

Biological target: ScFus1
Assay: as above
How it was run: as §1

Row | Binder | SPOT peptide array binding signal intensity
6 | B1 | 286

Biological target: ScHof1
Assay: as above
How it was run: as §1

Row | Binder | SPOT peptide array binding signal intensity
7 | B1 | 5.25

Biological target: ScHse1
Assay: as above
How it was run: as §1

Row | Binder | SPOT peptide array binding signal intensity
8 | B1 | 1570

Biological target: ScLsb1
Assay: as above
How it was run: as §1

Row | Binder | SPOT peptide array binding signal intensity
9 | B1 | 36.2

Biological target: ScLsb2
Assay: as above
How it was run: as §1

Row | Binder | SPOT peptide array binding signal intensity
10 | B1 | 3

Biological target: ScLsb3
Assay: as above
How it was run: as §1

Row | Binder | SPOT peptide array binding signal intensity
11 | B1 | 80

Biological target: ScLsb4
Assay: as above
How it was run: as §1

Row | Binder | SPOT peptide array binding signal intensity
12 | B1 | ≤ 0

Biological target: ScMyo3
Assay: as above
How it was run: as §1

Row | Binder | SPOT peptide array binding signal intensity
13 | B1 | ≤ 0

Biological target: ScMyo5
Assay: as above
How it was run: as §1

Row | Binder | SPOT peptide array binding signal intensity
14 | B1 | 3.5

Biological target: ScNbp2
Assay: as above
How it was run: as §1

Row | Binder | SPOT peptide array binding signal intensity
15 | B1 | 154

Biological target: ScPex13
Assay: as above
How it was run: as §1

Row | Binder | SPOT peptide array binding signal intensity
16 | B1 | ≤ 0

Biological target: ScRvs167
Assay: as above
How it was run: as §1

Row | Binder | SPOT peptide array binding signal intensity
17 | B1 | 25.3

Biological target: ScSho1
Assay: as above
How it was run: as §1

Row | Binder | SPOT peptide array binding signal intensity
18 | B1 | 756

Biological target: ScSla1-D1-D2
Assay: as above
How it was run: as §1

Row | Binder | SPOT peptide array binding signal intensity
19 | B1 | 358

Biological target: ScSla1-D3
Assay: as above
How it was run: as §1

Row | Binder | SPOT peptide array binding signal intensity
20 | B1 | 11.8

Biological target: SpAbp1-D1
Assay: as above
How it was run: as §1

Row | Binder | SPOT peptide array binding signal intensity
21 | B1 | 419

Biological target: SpBbc1
Assay: as above
How it was run: as §1

Row | Binder | SPOT peptide array binding signal intensity
22 | B1 | 2.5

Biological target: SpBzz1-D1
Assay: as above
How it was run: as §1

Row | Binder | SPOT peptide array binding signal intensity
23 | B1 | 127

Biological target: SpBzz1-D2
Assay: as above
How it was run: as §1

Row | Binder | SPOT peptide array binding signal intensity
24 | B1 | ≤ 0

Biological target: SpCyk3
Assay: as above
How it was run: as §1

Row | Binder | SPOT peptide array binding signal intensity
25 | B1 | ≤ 0

Biological target: SpHof1
Assay: as above
How it was run: as §1

Row | Binder | SPOT peptide array binding signal intensity
26 | B1 | 68.2

Biological target: SpHof1-2
Assay: as above
How it was run: as §1

Row | Binder | SPOT peptide array binding signal intensity
27 | B1 | 12.2

Biological target: SpHof1-3
Assay: as above
How it was run: as §1

Row | Binder | SPOT peptide array binding signal intensity
28 | B1 | 348

Biological target: SpHse1
Assay: as above
How it was run: as §1

Row | Binder | SPOT peptide array binding signal intensity
29 | B1 | 640

Biological target: SpLsb1
Assay: as above
How it was run: as §1

Row | Binder | SPOT peptide array binding signal intensity
30 | B1 | 10.8

Biological target: SpLsb4
Assay: as above
How it was run: as §1

Row | Binder | SPOT peptide array binding signal intensity
31 | B1 | 30.5

Biological target: SpMyo1
Assay: as above
How it was run: as §1

Row | Binder | SPOT peptide array binding signal intensity
32 | B1 | 0.5

Biological target: SpNbp2
Assay: as above
How it was run: as §1

Row | Binder | SPOT peptide array binding signal intensity
33 | B1 | 298

Biological target: SpPex13
Assay: as above
How it was run: as §1

Row | Binder | SPOT peptide array binding signal intensity
34 | B1 | 15

Biological target: SpRvs167
Assay: as above
How it was run: as §1

Row | Binder | SPOT peptide array binding signal intensity
35 | B1 | 22.5

Biological target: SpSla1-D1-D2
Assay: as above
How it was run: as §1

Row | Binder | SPOT peptide array binding signal intensity
36 | B1 | ≤ 0

Biological target: SpSla1-D3
Assay: as above
How it was run: as §1

Row | Binder | SPOT peptide array binding signal intensity
37 | B1 | 26
